Test results reported in PubChem BioAssay AID602283 (Johns Hopkins Ion Channel Center, 2012).
Screen size: about 1,100 compounds; about 940 (85%) were called active.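 The calls were made as follows: active = inhibition exceeding 3 SD of buffer-only control wells (cut at about 26% in these data); inactive = the rest.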 So high a share suggests a set chosen from earlier hits. A selection follows.

Experiment: carbachol calcium response changes in non-induced cells, primary screen, counter-screen for RGS4 activator project, cell-based, HEK293 M3R, non-induced RGS4, Fluo-4 calcium (AID 602283);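 also: percent drop in integrated peak-minus-baseline over baseline Fluo4 ratio after carbachol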
Conditions: HEK293 M3R non-induced RGS4, Fluo4 calcium flux; at 10 µM; stronger effect = higher value; after carbachol challenge at its EC90

Structure (SMILES)	inhibition
CC(C)Oc1cccc(C(=O)C2CCCN(C3CCOCC3)C2)c1 (configuration not stated)	83.8% (active)
C=CC12CN(C)[C@@H]3C4CO[C@H](C[C@H]41)[C@]1(C(=O)Nc4ccccc41)[C@@H]32 (some centres not stated)	83.8% (active)
